From PubChem BioAssay AID2546 (National Center for Advancing Translational Sciences (NCATS), 2010)
The whole screen tested about 310,000 compounds, of which about 11,000 (3.5%) were called active. Not shown: some 8% with an inconclusive outcome. Shown is part of a subset that was picked to be rich in actives. Entries that show only a call come without a potency. Values without a mark were called inactive. The call rests on the fitted dose curve; in most records, active means well fitted inhibition curve with a large enough effect; inconclusive means small, poorly fitted or top-dose-only effect, or effect the other way; inactive means flat fitted curve, though single readings scatter.
Potency means the concentration at half of the fitted maximal effect.

Test: VP16 counterscreen qHTS for inhibitors of ROR gamma transcriptional activity;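 further: Gal4-VP16 expression switched on by copper sulfate through the metallothionein promoter; nearly all actives have a fitted effect of over 50% in size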
Conditions: Drosophila S2 Gal4-VP16 UAS-luciferase, luminescence, 20 h; series mostly up to 53.6 µM
In the case of `CCOC(=O)c1c(NC(=S)NC)sc2c1CCCC2`, the Potency is reported as 1.41 µM (active).
For `COc1ccc(NC(=O)CCCC2CCCCC2)c(OC)c1`, the Potency was “inactive”.
In the case of `CCCn1c(=S)[nH]c2ccc(C(F)(F)F)cc21`, the Potency is reported as “inactive”.
In the case of `COc1ccccc1N1CCN(S(=O)(=O)CCNC(=O)c2ccc(OC(C)C)cc2)CC1`, the Potency is reported as “inactive”.
With `COc1ccc(CNc2nccs2)cc1` the Potency was “inactive”.
For `O=C(Nc1ccccc1-c1nc2ccccc2[nH]c1=O)c1cccs1`, the Potency was “inactive”.
For `COc1cc(-n2c(C)nc3cc(C(=O)NCc4ccco4)ccc32)cc(OC)c1OC`, the Potency was “inactive”.
For `Cc1ccccc1-c1n[nH]c(=S)n1C`, the Potency was 7.94 µM (active).
With `Cc1nn2c(NCCN(C)C)c3c(nc2c1-c1ccccc1)CCC3` the Potency was 0.794 µM (active).
For `CCCc1nn2c(=O)cc(CSCC(=O)Nc3cccc(C)c3)nc2s1`, the Potency was “inactive”.
In the case of `COC(=O)c1cc(S(=O)(=O)Nc2ccc(C)c(F)c2)c[nH]1`, the Potency is reported as “inactive”.
With `CNC(=O)C(=O)N/N=C/c1ccccn1` the Potency was “inactive”.
With `COc1ccc(C(=O)c2c(C)c(CCC#N)n3ccccc23)c(OC)c1` the Potency was “inactive”.
In the case of `O=C(Nc1cccnc1)c1cc(Cl)ccc1Cl`, the Potency is reported as “inactive”.
In the case of `CCOc1ccccc1/C=N/Nc1nc2ccccc2o1`, the Potency is reported as 7.08 µM (active).
With `N#Cc1ccccc1S(=O)(=O)N1CCN(C(=O)c2cc(-c3ccccc3)nn2-c2ccccc2)CC1` the Potency was “inactive”.
With `COc1ccc(CN(C)C(=O)Cc2ccsc2)c(OC)c1OC` the Potency was “inactive”.
In the case of `O=C(Cc1cccs1)Nc1cccc(-c2nc3ccccc3[nH]2)c1`, the Potency is reported as “inactive”.
For `Cc1ccc(-c2csc(NNC(=O)c3ccccc3)n2)cc1`, the Potency was 7.08 µM (active).
For `CC(C)(C)c1ccc(Cn2nnc3c(=O)[nH]c(C4CCCN(C(=O)c5ccco5)C4)nc32)cc1` (stereo unspecified), the Potency was “inactive”.
With `COc1ccc(-c2cc(C(=O)N3CCN(c4ccc(F)cc4)CC3)no2)cc1` the Potency was “inactive”.
For `COc1ccc(OC)c(C(C)NC(=S)Nc2ccc(S(=O)(=O)Nc3ncccn3)cc2)c1` (stereo unspecified), the Potency was “inactive”.
In the case of `C[C@H](C(=O)CC(=O)OC(C)(C)C)[C@H](O)c1ccc(C(F)(F)F)cc1`, the Potency is reported as “inactive”.
In the case of `S=C(NCCc1ccccc1)Nc1ccccc1`, the Potency is reported as 17.8 µM (active).
For `CC(C)(O)C#Cc1ccc(CN2CCC(CO)(CCc3ccccc3)CC2)cc1`, the Potency was “inactive”.
For `COc1ccc(-n2cc(-c3ccccc3)c3c(=S)nc[nH]c32)cc1`, the Potency was 1.12 µM (active).
With `COc1ccc(C(=O)O/N=C(\N)Cc2ccc(Cl)cc2Cl)cc1OC` the Potency was 7.08 µM (active).
In the case of `CC(C)CC(=O)Nc1ccc(Cc2ccncc2)cc1`, the Potency is reported as “inactive”.
For `O=C(CCNC(=O)c1ccc([N+](=O)[O-])cc1)Nc1ccccc1N1CCOCC1`, the Potency was “inactive”.
For `O=C(N/N=C/c1ccc2c(c1)OCO2)c1ccc(Cn2cc([N+](=O)[O-])cn2)o1`, the Potency was “inactive”.
In the case of `Fc1cccc2ncnc(OCc3ccccc3)c12`, the Potency is reported as “inactive”.
For `COC(=O)c1cc(S(=O)(=O)N2CCN(c3cc(C)ccc3C)CC2)c[nH]1`, the Potency was “inactive”.
For `COC(=O)c1ccccc1NC(=O)CSc1n[nH]c(-c2ccncc2)n1`, the Potency was “inactive”.
With `CN(CCNC(=O)c1cc2c(-c3ccccc3F)nn(C)c2s1)C1CCCCC1` the Potency was “inactive”.
With `Cc1ccc(NC(=S)NCCN2CCOCC2)cc1` the Potency was “inactive”.
With `CCCn1c2ccccc2c2cnn(CC(=O)NCCCN3CCCCC3CC)c(=O)c21` (stereo unspecified) the Potency was “inactive”.
In the case of `Cc1ccc(S(=O)(=O)N2CCOCC2)cc1C(=O)NCc1ccc(F)cc1`, the Potency is reported as “inactive”.
For `COc1ccc(C(=O)Nc2ncc3c(n2)-c2ccccc2CC3)cc1`, the Potency was “inactive”.
With `Cc1cccc(-n2ncc(C#N)c2-n2cccc2)c1` the Potency was “inactive”.
For `O=[N+]([O-])c1ccc(O)c(/C=N/Nc2ccccc2[N+](=O)[O-])c1`, the Potency was “inactive”.
In the case of `CCOCC(=O)Nc1sc2c(c1C(=O)OCC)CCCC2`, the Potency is reported as “inactive”.
In the case of `CCCCNc1nc2c(c(=O)n(C)c(=O)n2C)n1Cc1cccc(OC)c1`, the Potency is reported as 4.47 µM (active).
With `Cc1nnc(NC(=O)Nc2ccc(Cl)c(Cl)c2)s1` the Potency was “inactive”.
In the case of `OC(COc1ccc(Br)cc1)CN1CCCC1` (stereo unspecified), the Potency is reported as “inactive”.
With `C/C(=N\OCC(=O)O)c1ccc(Cl)cc1` the Potency was “inactive”.
In the case of `CCOc1ccccc1NC(=S)N1CCN(c2cccc(C)c2C)CC1`, the Potency is reported as 4.47 µM (active).
For `CN(Cc1ccccc1)C(=O)CCc1ccccc1`, the Potency was “inactive”.
With `Oc1ccc(N=Nc2nccs2)c(O)c1` the Potency was “inactive”.
For `COC(=O)C1CCN(C(=O)c2ccc3oc(Cc4ccc(Cl)cc4)nc3c2)CC1`, the Potency was “inactive”.
In the case of `CCC(C(=O)NC1CCCCC1)N(C(=O)c1snc(C(N)=O)c1N)c1ccc(OC)cc1OC` (stereo unspecified), the Potency is reported as “inactive”.
In the case of `Cn1c(Nc2cccc(Cl)c2)nc2ccccc21`, the Potency is reported as “inactive”.
In the case of `CCNC(=S)N(CCN(CC)CC)Cc1cc2cc3c(cc2[nH]c1=O)OCCO3`, the Potency is reported as “inactive”.
For `CCc1ccc(N(CC(=O)Nc2sc3c(c2C(=O)OC)CCCC3)S(C)(=O)=O)cc1`, the Potency was “inactive”.
In the case of `CCC(=O)c1ccc(OCC(=O)Nc2ccc3nc(C)sc3c2)cc1`, the Potency is reported as “inactive”.
With `CCN1C(=S)N[C@@H](c2cccc(C(F)(F)F)c2)C(C(=O)OC)=C1C` the Potency was “inactive”.
In the case of `Cc1cc(C)nc(N/N=C/c2ccc([N+](=O)[O-])o2)n1`, the Potency is reported as “inactive”.
For `Clc1cccc(CN2COc3c(cc(Cl)c4cccnc34)C2)c1`, the Potency was 1.41 µM (active).
In the case of `O=S(=O)(NCc1ccco1)c1cnc(Cl)c(Cl)c1`, the Potency is reported as “inactive”.
For `COc1ccccc1CN1CCNC(=O)C1CC(=O)N(C)CC1CCOCC1` (stereo unspecified), the Potency was “inactive”.
For `Cc1cccc(NC(=O)c2cccc(C(=O)Nc3cccc(C)c3C)n2)c1C`, the Potency was “inactive”.
With `N#C/C(C(=S)Nc1ccccc1)=C1/NN=C(N2CCOCC2)N1c1ccccc1` the Potency was 4.47 µM (active).
With `O=C(Nc1ccc(F)cc1)C(=O)c1cn(CC(=O)N2CCOCC2)c2ccccc12` the Potency was “inactive”.
In the case of `O=[N+]([O-])/C=C/c1ccc2c(ccn2Cc2ccccc2)c1`, the Potency is reported as 11.2 µM (active).
With `O=C1CCN(C(=S)NCCc2ccccc2)CC1` the Potency was “inactive”.
For `Cc1ccc(S(=O)(=O)N(C)CC(=O)NCCc2c[nH]c3ccccc23)cc1`, the Potency was “inactive”.
In the case of `Cc1cc(C)n(-c2cc(Oc3ccccc3)ncn2)n1`, the Potency is reported as “inactive”.
In the case of `CCc1ccc2c(c1)C(c1ccc([N+](=O)[O-])cc1)=NNC(c1ccccc1)=N2`, the Potency is reported as “inactive”.
In the case of `CCN1CCN(c2sc(S(C)(=O)=O)nc2S(=O)(=O)c2ccc(Cl)cc2)CC1`, the Potency is reported as “inactive”.
In the case of `COC(=O)C(C)Oc1ccc2c(c1)O/C(=C\c1cccc(Br)c1)C2=O` (stereo unspecified), the Potency is reported as “inactive”.
For `Cc1n[nH]c(=O)nc1N/N=C/c1cccs1`, the Potency was 11.2 µM (active).
In the case of `CN(C)S(=O)(=O)c1cccc(NC(=S)NCc2ccc3c(c2)OCO3)c1`, the Potency is reported as “inactive”.
In the case of `O=C(CN(C(=O)CCC(=O)Nc1nccs1)c1ccc(F)cc1)NCc1ccc2c(c1)OCO2`, the Potency is reported as “inactive”.
With `Nc1ccc(Oc2ccc(Cl)cc2)cc1` the Potency was “inactive”.
For `CCc1ccccc1N(CC(=O)NCC1CCCO1)C(=O)CCC(=O)Nc1nccs1` (stereo unspecified), the Potency was “inactive”.
For `O=C(c1ccccc1)c1ccc(C(=O)N2CCN(c3ccccc3)CC2)cc1`, the Potency was “inactive”.
In the case of `Cc1ccc(S(=O)(=O)NCc2ccc(C(=O)NC3CCC(C)CC3)cc2)cc1` (stereo unspecified), the Potency is reported as “inactive”.
With `CCOc1nc(-c2ccc(OC)cc2)ccc1-c1noc(-c2cc(OC)c(OC)c(OC)c2)n1` the Potency was “inactive”.
With `COc1cc(NC(=S)NCCSc2ccc(C)cc2)cc(OC)c1` the Potency was 6.31 µM (active).
For `COc1ccc(N2CCN(S(=O)(=O)c3ccc4c(c3)NC(=O)C(C)C(=O)N4)CC2)cc1` (stereo unspecified), the Potency was “inactive”.
For `COc1cccc(OC)c1C(=O)Nc1c(C(=O)N2CCN(c3ccccn3)CC2)oc2ccccc12`, the Potency was “inactive”.
With `COc1ccc(C(C[N+](=O)[O-])n2nc(C)cc2C)cc1` (stereo unspecified) the Potency was 10 µM (active).
For `O=C(c1ccccc1F)N(Cc1ccccc1)Cc1ccccc1`, the Potency was “inactive”.
With `COc1ccc2nc(C)cc(Nc3cccc(C(=O)O)c3)c2c1` the Potency was “inactive”.
For `Cn1c(=O)oc2cc(S(=O)(=O)NCCC(=O)NCc3ccccc3Cl)ccc21`, the Potency was “inactive”.
For `CC(C)C[C@@H](NC(=O)[C@H]1CCCN1C(=O)Cc1ccccc1)C(N)=O`, the Potency was “inactive”.
For `COc1ccc(NC(=S)NCC2CCN(c3ccc(OC)cc3)C2)cc1` (stereo unspecified), the Potency was 4.47 µM (active).
With `CCCSc1nc2sc3c(c2c(=O)n1-c1ccc(OC)cc1)CCN(C)C3` the Potency was “inactive”.
For `COc1cc(/C=N/NC(=O)c2ccoc2C)ccc1OCCN1CCCCC1`, the Potency was “inactive”.
In the case of `Cc1cc(C)n(CC(O)COc2ccc(C(C)(C)C)cc2)n1` (stereo unspecified), the Potency is reported as “inactive”.
With `Cc1onc(-c2c(Cl)cccc2Cl)c1C(=O)NNC(=O)c1c(-c2c(Cl)cccc2Cl)noc1C` the Potency was “inactive”.
For `CC(C)c1nc(SCC(=O)Nc2cccc(C(=O)O)c2)c2c3c(sc2n1)CCCC3`, the Potency was “inactive”.
With `O=C(Nc1nc2ccc([N+](=O)[O-])cc2s1)c1ccc(S(=O)(=O)N2CCCc3ccccc32)cc1` the Potency was 3.98 µM (active).
For `Cc1ccc(-n2c(C)nnc2SCC(=O)NC2CC2)cc1`, the Potency was “inactive”.
In the case of `O=C(c1ccccc1)N1N=C(c2ccccc2O)CC1c1ccc(Br)cc1` (stereo unspecified), the Potency is reported as “inactive”.
For `Fc1ccc(CSc2nnc(-c3cc4c(s3)-c3ccccc3CC4)o2)cc1`, the Potency was “inactive”.
In the case of `CCCc1nnc(SCC(=O)Nc2ccc(C(=O)OCC)cc2)o1`, the Potency is reported as “inactive”.
In the case of `O=S1(=O)N=C(N(CCO)/N=C/c2ccccc2F)c2ccccc21`, the Potency is reported as “inactive”.
For `CN(C)/C=C1\C=C(c2ccccc2)OC1=O`, the Potency was 35.5 µM (active).
In the case of `O=C1N/C(=N\N=C\c2ccco2)SC1Cc1ccc(F)cc1` (stereo unspecified), the Potency is reported as 4.47 µM (active).
With `O=C(Nc1ccncc1)Nc1ccc(F)cc1` the Potency was “inactive”.
With `CC(C)(COC(=O)Nc1ccccc1)COC(=O)Nc1ccccc1` the Potency was “inactive”.
For `Cc1ccc(O)c(NC(=O)c2cc(-c3ccco3)on2)c1`, the Potency was “inactive”.
For `COc1ccc(C(=O)NCC(=O)N/N=C/c2ccc([N+](=O)[O-])o2)cc1OC`, the Potency was “inactive”.
For `COc1ccc(-n2ncc3c(SCC(=O)NNC(C)=O)ncnc32)cc1`, the Potency was “inactive”.
With `O=C(NCCOc1ccccc1)c1ccccc1` the Potency was “inactive”.
In the case of `CCOc1ccc(S(=O)(=O)Nc2ccc(S(=O)(=O)Nc3cc(OC)ccc3OC)cc2)cc1`, the Potency is reported as “inactive”.
Work on `O=c1c2ccccc2nc2n1C(CSCc1ccccc1)CS2` (stereo unspecified) yielded an activity, negative = inhibition of 5.71% [at 0.365 µM].
With `COc1ccc(-c2nc(-c3ccccc3)no2)c(OC)c1` the Potency was 4.47 µM (active).
With `COc1ccc(OCc2cc(C(=O)NCC3(C)COC3)no2)c(Cl)c1` the Potency was “inactive”.
In the case of `CCCn1nnnc1NC(=O)COc1ccc(Cl)cc1C`, the Potency is reported as 2 µM (active).
In the case of `CC(C)c1ccc(NC(=O)C2CCCN(S(=O)(=O)c3cccnc3)C2)cc1` (stereo unspecified), the Potency is reported as “inactive”.
